From PubChem BioAssay (Tox21) come the findings set out here.

Assay [1] in a line: qHTS RealTime-Glo MT Cell Viability Assay in HepG2 cells - 32 hour (AID 1224877). Also: nearly all actives have a fitted effect of over 55% in size. Also: potency is read from the fitted curve at half-maximal effect. The method, boiled down:
(§1)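 HepG2 suspension premixed with RealTime-Glo reagents is plated at 600 cells per well and left 5 h at 37 C/5% CO2. Compounds in DMSO then go in, and bioluminescence reflecting viable cell number is recorded over 40 h.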

Assay [2] can be described thus: A CellTox Green Cytotoxicity Assay to monitor cytotoxicity in HepG2 cells - 24 hour (AID 1224878). Also: nearly all actives have a fitted effect of over 45% in size. Also: potency is read from the fitted curve at half-maximal effect. In a few lines:
(§2)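 Cytotoxicity was tracked as dead-cell DNA fluorescence in HepG2 cells treated with test compounds at 37 C; each time-point value comes from one kinetic series spanning 0, 8, 16, 24, 32 and 40 h.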

A short description of assay [3]: A CellTox Green Cytotoxicity Assay to monitor cytotoxicity in HepG2 cells - 40 hour (AID 1224879). Also: nearly all actives have a fitted effect of over 40% in size. Also: potency is read from the fitted curve at half-maximal effect. The method, boiled down:
as §2

Assay [4] is described as follows: qHTS RealTime-Glo MT Cell Viability Assay in HEK293 cells - 0 hour (AID 1224880). Also: top concentration of the series differs between compounds; nearly all actives have a fitted effect of over 45% in size. The method, boiled down: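 Kinetic, non-lysing viability readout. Seed HEK293 (600/well) with reagent, incubate 5 h at 37 C/5% CO2, pin 23 nL compound in DMSO, incubate at 37 C, read luminescence at 0, 8, 16, 24, 32, 40 h.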
The nature of assay [5]: A CellTox Green Cytotoxicity Assay to monitor cytotoxicity in HepG2 cells - 0 hour (AID 1224882). Also: nearly all actives have a fitted effect of over 35% in size. In a few lines: as §2
The nature of assay [6]: A CellTox Green Cytotoxicity Assay to monitor cytotoxicity in HepG2 cells - 32 hour (AID 1224883). Also: nearly all actives have a fitted effect of over 50% in size. Also: potency is read from the fitted curve at half-maximal effect. In a few lines:
as §2

The nature of assay [7]: A CellTox Green Cytotoxicity Assay to monitor cytotoxicity in HEK293 cells - 8 hour (AID 1224884). Also: nearly all actives have a fitted effect of over 35% in size. Also: potency is read from the fitted curve at half-maximal effect. The method, boiled down: (§3)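 Real-time, in one plate: 600 HEK293 cells/well with dead-cell DNA dye, pinned compound after 5 h, 37 C incubation over 40 h; viable cells give no appreciable fluorescence.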
Assay [8] in a line: qHTS RealTime-Glo MT Cell Viability Assay in HepG2 cells - 16 hour (AID 1224885). Also: nearly all actives have a fitted effect of over 50% in size. Also: potency is read from the fitted curve at half-maximal effect. In a few lines: as §1
Assay [9] is described as follows: qHTS RealTime-Glo MT Cell Viability Assay in HEK293 cells - 24 hour (AID 1224886). Also: nearly all actives have a fitted effect of over 50% in size. Also: potency is read from the fitted curve at half-maximal effect. As to activity change, negative = cytotoxicity: top concentration of the series differs between compounds. The method, boiled down: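 Reads taken at 0, 8, 16, 24, 32 and 40 h from the same wells. HEK293 cells (600/well) carried RealTime-Glo reagents from seeding, with compound added after a 5 h settle at 37 C.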
The nature of assay [10]: A CellTox Green Cytotoxicity Assay to monitor cytotoxicity in HEK293 cells - 32 hour (AID 1224881). Also: nearly all actives have a fitted effect of over 40% in size. Also: potency is read from the fitted curve at half-maximal effect. The method, boiled down: as §3

Molecules are shown by their SMILES. Unmarked numbers belong to inactive results. Results filed as inconclusive are left out. The source made the active and inactive calls. Calls follow the shape of the dose curve; as a rule, active = well fitted curve in the direction sought with a large enough effect in the repeat runs; inconclusive = weak or mixed curves; inactive = no such curve, though single readings can be large; an effect the other way counts as inactive or inconclusive.
% is scaled to controls: 0 for no effect and ±100 for the full control effect.

As for `CCNc1nc(NC(C)(C)C)nc(OC)n1`, the Potency entry in assay [1], in assay [2], in assay [3], in assay [4], in assay [5] and in [6] was “inactive” each time. Further, the Potency entry in assay [7] and in assay [8] was “inactive” in each case.
On to `CC/C=C(\C)C=O`, for which the Potency entry in [1], in assay [2], in [3], in assay [4], in [5] and in assay [7] was “inactive” in each case. The Potency result in [8] and in assay [9] was “inactive” each time.
On to `C/C=C/C(=O)OCC(C)C`, for which the Potency result in [1], in assay [2], in assay [3], in assay [4], in assay [10] and in [5] was “inactive” each time. In addition, the Potency entry in [7], in assay [8] and in assay [9] was “inactive” throughout.
Take `C/C=C/C(=O)C1=C(C)C=CCC1(C)C`: the Potency result in [1], in assay [2], in assay [3], in assay [4], in assay [5] and in assay [6] was “inactive” throughout. Moreover, the Potency entry in assay [7], in [8] and in [9] was “inactive” throughout.
For `C=Cc1ccc(O)c(OC)c1`, the Potency entry in assay [1], in assay [2], in assay [3], in assay [4], in [5] and in assay [6] was “inactive” in each case. Besides, the Potency entry in assay [7], in assay [8] and in assay [9] was “inactive” throughout.
For the molecule `CC(c1cc(C(C)(C)C)cc(C(C)(C)C)c1O)c1cc(C(C)(C)C)cc(C(C)(C)C)c1O`, the Potency result in assay [1], in assay [2], in assay [3], in [4], in assay [5] and in [6] was “inactive” in each case. Besides, the Potency result in [7] and in assay [8] was “inactive” each time.
Consider `O=C(NCc1ncc(C(F)(F)F)cc1Cl)c1c(Cl)cccc1Cl`, for which the Potency result in [1], in [2], in assay [4], in assay [5], in [7] and in assay [8] was “inactive” throughout. The Potency in [3] was 17.4 µM (active); in [9], 21.9 µM (active).
On to `[Cl][Dy]([Cl])[Cl]`, for which the Potency entry in assay [1], in assay [2], in [3], in assay [4], in assay [10] and in assay [5] was “inactive” each time. Besides, the Potency entry in [6] and in [9] was “inactive” each time.
For the molecule `CC(C)C(=O)C(C)C`, the Potency entry in [1], in [2], in [3], in assay [4], in assay [5] and in [6] was “inactive” each time. The Potency entry in assay [7], in [8] and in assay [9] was “inactive” in each case.
`ClC(c1ccccc1)(c1ccccc1)c1ccccc1`: the Potency result in assay [1], in [2], in assay [3], in assay [10], in assay [5] and in assay [6] was “inactive” throughout. Moreover, the Potency entry in assay [7], in assay [8] and in assay [9] was “inactive” each time.
Consider `CC(C)=CCC[C@H](C)CC=O`, for which the Potency result in assay [1], in assay [2], in assay [3], in assay [5], in [6] and in [7] was “inactive” in each case. In addition, the Potency result in assay [8] and in [9] was “inactive” throughout.
`O=C(O)CN(CCCN(CC(=O)O)CC(=O)O)CC(=O)O`: the activity change, negative = cytotoxic in assay [1] was 7.15% [at 15.8 µM]; in assay [8] it was -11.5% [at 15.8 µM]. For the same molecule, the cytotoxicity is -12.4% [at 15.8 µM] in [2] and -9.07% [at 15.8 µM] in assay [5]. Also, the cytotoxicity increase in assay [3] is -13.1% [at 15.8 µM]; in assay [10] it was 1.94% [at 15.8 µM]; in assay [6], -13.5% [at 15.8 µM]; in assay [7] it was -4.96% [at 15.8 µM]. In [9], the activity change, negative = cytotoxicity is -9.03% [at 15.8 µM].
With `C=CC(=O)OCC(Br)CBr` (stereo unspecified), the Potency entry in assay [1], in assay [2], in assay [3], in assay [10], in assay [5] and in assay [6] was “inactive” throughout. For the same molecule, the Potency result in [7] and in assay [8] was “inactive” throughout.
For `CCN(CC)c1ccc(N=Nc2ccccc2)cc1`, the Potency result in assay [1], in assay [2], in [3], in assay [10], in assay [5] and in assay [6] was “inactive” in each case. Also, the Potency entry in [7] was “inactive”. Further, the Potency in [9] is 49 µM (active).
Regarding `COc1cccc(-c2ccc(/C=C\CN3CCCCCC3)cc2Cl)c1`, the Potency in assay [1] was 48.7 µM (active); in assay [2], 43.4 µM (active); in assay [3], 38.7 µM (active); in assay [6] it was 38.7 µM (active); in assay [8], 43.4 µM (active); in assay [9] it was 43.4 µM (active). For the same molecule, the Potency result in assay [5] was “inactive”.
On to `CCCC(C)C=O` (stereo unspecified), for which the Potency result in assay [1], in assay [2], in assay [3], in [10], in assay [5] and in assay [7] was “inactive” each time. Moreover, the Potency result in assay [8] and in assay [9] was “inactive” in each case.
With `CN[C@H]1CC[C@@H](c2ccc(Cl)c(Cl)c2)c2ccc(S(N)(=O)=O)cc21`, the Potency in assay [1] is 19.5 µM (active); in assay [2], 13.8 µM (active); in [3], 13.8 µM (active); in assay [7], 54.9 µM (active); in assay [8], 43.6 µM (active); in assay [9] it was 21.9 µM (active). The Potency entry in assay [5] is “inactive”.
Turning to `CN1CCN(CCCN2c3ccccc3Sc3ccc(C(F)(F)F)cc32)CC1`, the Potency was 23.9 µM (active) in [1]; 21.3 µM (active) in assay [2]; 23.9 µM (active) in assay [3]; 23.9 µM (active) in assay [10]; 21.3 µM (active) in assay [6]; 23.9 µM (active) in assay [7]. Moreover, in [9], the Potency is 23.9 µM (active). For the same molecule, in assay [5], the Potency entry is “inactive”.
For `O=C1CCC(=O)N1`, the Potency result in [1], in assay [2], in assay [3], in assay [5], in assay [6] and in assay [7] was “inactive” throughout. Besides, in [8], the Potency result is “inactive”.
Regarding `Cc1cc(C)c(O)c(C(C)(C)C)c1`, the Potency result in [1], in [2], in [3], in assay [5], in assay [6] and in [7] was “inactive” in each case. In addition, the Potency entry in assay [8] and in assay [9] was “inactive” in each case. Besides, the Potency in [10] was 27.5 µM (active).
On to `CN1CCN(c2ccccc2/C=C2\SCCN(c3ccc(Cl)c(Cl)c3)C2=O)CC1`, for which the Potency is 21.9 µM (active) in assay [1]; 24.5 µM (active) in [2]; 19.5 µM (active) in assay [3]; 21.9 µM (active) in assay [6]; 43.6 µM (active) in assay [8]; 12.3 µM (active) in assay [9]. In addition, the Potency result in [5] is “inactive”.
In the case of `C/C(=N\[Si](C)(C)C)O[Si](C)(C)C`, the Potency result in assay [1], in assay [2], in assay [3], in assay [5], in assay [6] and in [7] was “inactive” in each case. In addition, the Potency entry in assay [8] and in [9] was “inactive” in each case.
With `Nc1ccc(Oc2cccc(Oc3ccc(N)cc3)c2)cc1`, the Potency entry in [1], in [2], in [3], in assay [5], in assay [6] and in assay [7] was “inactive” each time. Moreover, the Potency result in assay [8] and in assay [9] was “inactive” each time.
On to `Cc1c(Cl)c(=O)oc2cc(O)ccc12`, for which the Potency entry in assay [1], in assay [2], in assay [3], in assay [10], in [5] and in assay [6] was “inactive” throughout. In addition, the Potency result in [7] and in [8] was “inactive” in each case. Also, the Potency in assay [9] is 49 µM (active).
